According to ChEMBL document CHEMBL3988442, “University of Dundee, Small-Polar-MMV Screening Library” (2021):
Screen size: about 48,000 compounds; about 13,000 (27%) showed an effect of 50% or more. The list shows a part of the results.

system: Wolbachia pipientis; assay: Anti-Wolbachia Cell-Based Screen; format: functional; design: scale not given: in the data most compounds retested in dose-response had high values; conditions: 5 µM

SMILES | Percent Effect [%]
COCc1ncc(-c2nccn2CCN(C)C)cn1 | 3.066
O=C(O)C(F)(F)F.c1ccc(C[C@H]2CN(Cc3nccs3)CC[C@@H]2OCC2CC2)cc1 | -18.04
O=C(c1cnc(NCCC2CCCO2)c(Cl)c1)N1CCOCC1 (stereo not drawn) | -6.598
Cc1ccccc1C1CN(c2cnn(C)c(=O)c2Cl)CCO1 (stereo not drawn) | 91.27
COCCCN1C(=O)CC[C@H]2CN(Cc3ccc4occc4c3)CC[C@H]21 | -8.694
COc1cccc(CNC(=O)CC2CSc3ncc(C)c(=O)n32)c1 (stereo not drawn) | 19.59
Cc1cc(C)n(CC(C)NCc2cnc3c(C)cccn23)n1 (stereo not drawn) | -11.8
O=C(O)C(F)(F)F.O=C1CCCN1CC1CN(CC2CCOCC2)Cc2nccn2C1 (stereo not drawn) | -5.52
CCn1cc(S(=O)(=O)N2CCC(C3CCCCN(C)C3=O)CC2)c(C)n1 (stereo not drawn) | 91.1
Cc1cc(NCCSc2nccn2C)n2ncnc2n1 | 81.57
O=C(C1CCCC1)N1CCOC(c2nc(-c3ncccn3)no2)C1 (stereo not drawn) | 90.83
O=C(c1ccc(OCC2CC2)cc1)N1CCOCC1c1ncon1 (stereo not drawn) | -1.778
COC(=O)C1CCN(CC2(c3ccc(C)cn3)CCNCC2)CC1 | -5.791
Cc1nc(C2CCCNC2)cc(N2CCc3nc(N)sc3C2)n1 (stereo not drawn) | -10.94
NC(=O)c1cnn2c1NCC(CNCCCOc1ccccc1F)C2 (stereo not drawn) | -5.67
CCOC(=O)C1CCN(c2nccc(-n3nc(C)cc3C)n2)CC1 | 112.2
O=C(Nc1nncs1)N(Cc1cccc(F)c1)C1CC1 | -1.833
CCCC(O)CN1CCC(=O)N(CC)Cc2cc3c(cc21)OCO3 (stereo not drawn) | 85.4
COc1cc(F)ccc1C(C(=O)O)N(C)CCN1CCCC1 (stereo not drawn) | -2.761
CC(CO)NS(=O)(=O)c1cccc(C(C)C)c1 (stereo not drawn) | -1.865
CC(=O)NC1CCN(c2nc(C)nc3c2c(C)nn3C)C1 (stereo not drawn) | -5.882
CCc1nc(C)c(C(=O)NCCNc2ncnc3sccc23)s1 | -61.04
CC(C)c1noc(CN(C)C(=O)c2ccccc2-c2nc[nH]n2)n1 | -15.19

SMILES | Percent Effect [%]
CCOC(=O)[C@@H]1CN2CCNC[C@@H]2[C@H]1c1ccccc1 | 110.8
CC(C)(C)C(O)CN1CCN(CC(=O)NC2CCOCC2)CC1 (stereo not drawn) | 4.367
Cc1cnc(N2CC3(CCN(S(=O)(=O)C4CC4)C3)C2)nc1.O=C(O)C(F)(F)F | -3.978
Cc1cnn(CC2CCCN2C(=O)c2ccc(F)c(F)c2)c1 (stereo not drawn) | 123.6
NC(=O)c1nnn(-c2ccc(Br)cc2)n1 | 2.849
CCN(CC)C(=O)[C@@H]1C[C@H](NC(=O)c2cccn2C(C)C)CN1C | 0.9655
Fc1cnc(N2CCCn3c(CN4CCOCC4)nnc3C2)nc1.O=C(O)C(F)(F)F.O=C(O)C(F)(F)F | -2.409
Cc1cccc(-c2nnn3c2COC(CNC(=O)N2CCCC2)C3)c1 (stereo not drawn) | 9.642
Cc1cn2c(CN(C)C(=O)c3nccnc3N)c(C)nc2s1 | -5.585
O=C(COCC1CC1)N1CCCC(n2cncn2)C1 (stereo not drawn) | 10.78
O=C(C1CCCC1)N1CC(c2nc(Cc3ccccc3)no2)C1 | 3.47
CC(=O)Nc1cnc(-n2ccnc2)nc1 | 0.9267
COc1cc(C)nc(N2CCN(C(=O)CCc3ccsc3)CC2)n1 | 17.96
CC/N=c1\nc(NCC)nc2n1C(O)(Nc1cccc(Cl)c1Cl)CS2 (stereo not drawn) | 212.9
Cn1cc(CN2CCCC(CCc3ccccc3C(F)(F)F)C2)cn1 (stereo not drawn) | 9.578
Cc1ccc(C(=O)N2CCC3(CCN3Cc3ccc(F)cc3)C2)cn1.O=C(O)C(F)(F)F (stereo not drawn) | 111.6
OCCN1CCC(CNCc2ccc(N3CCCCC3)cc2)CC1 | -10.73
C1CCC(c2nc3c(c(N4CC(N5CCOCC5)C4)n2)CCNCC3)C1 | -4.65
O=C(O)C(F)(F)F.O=C(O)C(F)(F)F.O=C(c1cccnc1)N1CC[C@H](OCC2CC2)[C@@H]1Cc1cccnc1 | -13.6
Cc1nn(C)c(Cl)c1S(=O)(=O)N(CC(N)=O)CC(C)C | -2.815
CCN(CC)CCNC(=O)CCc1c(C)nn(-c2cccc(Cl)c2)c1C | 114.7
CN(Cc1ccco1)Cc1ccccc1CNC(=O)c1cnccn1 | 7.808
O=C(O)C(F)(F)F.O=C([C@H]1COC[C@H]2CN(c3ncc(F)cn3)C[C@H]21)N1CCOCC1 | -8.043

SMILES | Percent Effect [%]
Cc1ccccc1CNC(=O)C1CCN(Cc2nccn2C)CC1 | 101.3
CN1CCOCC12CCN(c1ccc(C#N)cc1)CC2.O=C(O)C(F)(F)F | -6.092
Cc1cc(CNC(=O)c2cc(COc3cncc(Cl)c3)on2)n[nH]1 | -4.866
CCN(CC)c1ccc(CNS(=O)(=O)C2CCOCC2)cc1F | 0.7913
O=C(CN1CCOC1=O)N1CCc2nnc(Cc3ccccc3)n2CC1 | 1.802
CCc1ccc(C(=O)O)cc1S(=O)(=O)Nc1ccc(F)c(C#N)c1 | 3.443
NC(=O)CC1CCN(c2cncc(OCc3ccccc3)n2)CC1 | 92.73
O=C(O)C(F)(F)F.O=C(O)C(F)(F)F.c1snnc1CN1C[C@H]2CCC[C@@H](CN3CCOCC3)[C@H]2C1 | 4.838
COc1ccc2c(c1)CC(NCCCn1cc(C)cn1)CC2 (stereo not drawn) | 28.69
CN(C)C(=O)c1cccc(NC(=O)N(CCO)Cc2ccsc2)c1 | 5.648
Cc1ncsc1C(=O)NCCNc1cnccn1 | 4.216
O=S(=O)(NCCC(O)c1cccs1)c1c(F)cccc1F (stereo not drawn) | 0.3394
Cc1ccc(-c2cn[nH]c2C2CCCN(c3ccnc(C)n3)C2)cc1 (stereo not drawn) | -2.431
CNc1ncc(-c2ccnn2C2CCN(C(C)=O)CC2)cn1 | 109.9
O=C(NCC1(Sc2ccccc2)CC1)c1cc[nH]n1 | 109.2
CCc1ccc(S(=O)(=O)NCC2CCN(c3cnccn3)CC2)s1 | 118.2
CCOc1ccc(C(=O)N2CCCC(n3ccnc3C)C2)cc1OC (stereo not drawn) | 91.57
CN(C)[C@@H]1CO[C@H](CNC(=O)Nc2ccccc2)[C@H]1O | -15.17
CCCc1cc(NCCn2cccn2)n2ncnc2n1 | -13
CC(C)Sc1ccc(N2CCN(Cc3ccccn3)CC2)nn1 | 14.48
O=C(NCc1cccs1)c1nc2c(o1)CN(C(=O)c1cccnc1)C2.O=C(O)C(F)(F)F | 7.988
CCn1ncc(C(=O)N2CCCN(CCCc3ccccc3)CC2)c1C | 5.21
